A short description of experiment [1]: ATG_NFI_CIS: Attagene CIS-FACTORIAL HepG2 Assay for human Nuclear Factor I (NFI) (AID 2282989). The conditions noted are these: HepG2 cis-regulatory reporter, NFI response element transcription; actives raise or lower the signal. In a few lines: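 Reporter transcription driven by endogenous transcription factors in HepG2 cells; 24 h treatment. Quantitation by labelled RT-PCR fragments on capillary electrophoresis, gain- or loss-of-signal relative to DMSO.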

Experiment [2] has as its target Myc proto-oncogene protein (Homo sapiens) (UniProt P01106). Briefly: ATG_Myc_CIS: Attagene CIS-FACTORIAL HepG2 Assay for human Myelocytomatosis (Myc) Proto-Oncogene Transcription Factor (AID 2282990). The conditions noted are these: HepG2, Attagene cis-reporter transcription factor activity; actives raise or lower the signal. Summed up:
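DMSO-normalised, bidirectionally fitted reporter mRNA signal. HepG2 cells transfected with cis reporter constructs, treated 24 h; transcripts detected by RT-PCR, 6-FAM primer extension and CE.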

The nature of experiment [3]: ATG_NF_kB_CIS: Attagene CIS-FACTORIAL HepG2 Assay for human Nuclear Factor Kappa B (NF-kB) (AID 2282991). The conditions noted are these: HepG2 Attagene cis-factorial NF-kB reporter mRNA; actives raise or lower the signal. Summed up: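 Read-out: reporter transcript levels quantified by RT-PCR plus capillary electrophoresis of 6-FAM-labelled, HpaI-cut fragments. Transfected HepG2 cells, 24 h compound exposure, endogenous NF-kB-driven cis element; gain or loss scored versus DMSO.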

Experiment [4] can be described thus: ATG_NRF2_ARE_CIS: Attagene CIS-FACTORIAL HepG2 Assay for human Nuclear Factor Erythroid 2 Related Factor 2 (NFR2) response to Antioxidant Response Elements (ARE) (AID 2282992).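 On AC50: reporter mRNA level measured by RT-PCR and capillary electrophoresis fluorescence.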 As to conditions: HepG2 Attagene ARE/NRF2 reporter, transcription factor activity; actives raise or lower the signal. In a few lines:
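HepG2 cells transiently transfected with multiplexed cis-element reporter constructs, 24 h after chemical dosing; reporter mRNA quantified by RT-PCR, fluorescent primer extension, HpaI digestion and capillary electrophoresis. Bidirectional fit relative to DMSO.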

Experiment [5] in a line: ATG_Oct_MLP_CIS: Attagene CIS-FACTORIAL HepG2 Assay for human Octamer-Binding Transcription Factor (Oct) (AID 2282993). The conditions noted are these: HepG2 Attagene cis-factorial Oct reporter, mRNA; actives raise or lower the signal. Summed up:
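Transfected HepG2 cells, 24 h treatment. Reporter mRNA quantified by RT-PCR–capillary electrophoresis; bidirectional fitting against DMSO.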

Experiment [6] has as its target Peroxisome proliferator-activated receptor gamma (Homo sapiens) (UniProt P37231). As to the kind of experiment: ATG_PPARg_TRANS: Attagene TRANS-FACTORIAL HepG2 Assay for human Peroxisome Proliferator-activated Receptor-gamma (PPARg) (AID 2283007; active means hit-call score of the fitted dose curve at least 0.9, where 1 is the maximum). In a few lines:
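Read-out: reporter mRNA induction, detected by fluorescence after RT-PCR and capillary electrophoresis. Transiently transfected human HepG2 liver cells carrying a chimeric NR-Gal4 construct were dosed for 24 h; activity was fitted upward relative to DMSO.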

Experiment [7] deals with Nuclear receptor subfamily 1 group I member 2 (Homo sapiens) (UniProt O75469). Briefly: ATG_PXR_TRANS: Attagene TRANS-FACTORIAL HepG2 Assay for human Pregnane X Receptor (PXR) (AID 2283008; active means hit-call score of the fitted dose curve at least 0.9, where 1 is the maximum). In a few lines: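 HepG2 cells transiently transfected with GAL4-UAS reporter units and PXR-Gal4 chimera, exposed 24 h. Reporter mRNA quantified by RT-PCR, fluorescent labelling, HpaI digestion and capillary electrophoresis; gain of signal vs DMSO.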

Experiment [8] deals with human Retinoic Acid Receptor gamma (RARg), RARG (gene 5916) (UniProt P13631). Briefly: ATG_RARg_TRANS: Attagene TRANS-FACTORIAL HepG2 Assay for human Retinoic Acid Receptor gamma (RARg) (AID 2283009; active means hit-call score of the fitted dose curve at least 0.9, where 1 is the maximum). Summed up: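 HepG2 transiently transfected with GAL4-UAS reporter units and chimeric NR-Gal4 constructs; 24 h compound exposure. Reporter mRNA quantified by RT-PCR, FAM labeling, HpaI digestion and capillary electrophoresis; gain-of-signal versus DMSO.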

For experiment [9], the target named is Cellular tumor antigen p53 (Homo sapiens) (UniProt P04637). As to the kind of experiment: ATG_p53_CIS: Attagene CIS-FACTORIAL HepG2 Assay for human p53 Transcription Factor (AID 2282994). The conditions noted are these: HepG2 p53 cis-element reporter, Attagene mRNA; actives raise or lower the signal. Summed up: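 HepG2 cells transiently transfected with cis-regulated multiple reporter transcription units, dosed 24 h. Reporter mRNA measured by RT-PCR, 6-FAM primer extension, HpaI digestion and capillary electrophoresis; bidirectional fit relative to DMSO.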

Experiment [10] has as its target human Peroxisome Proliferator-activated Receptor alpha (PPARa), PPARA (gene 5465) (UniProt Q07869). Briefly: ATG_PPARa_TRANS: Attagene TRANS-FACTORIAL HepG2 Assay for human Peroxisome Proliferator-activated Receptor alpha (PPARa) (AID 2283001; active means hit-call score of the fitted dose curve at least 0.9, where 1 is the maximum;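 on AC50: potency for gain of reporter signal over DMSO so agonist or activator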). Summed up:
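Gain-of-signal endpoint: reporter mRNA induction relative to DMSO, detected by fluorescent RT-PCR and capillary electrophoresis. HepG2 cells transiently carried GAL4-UAS-driven reporter units plus NR-Gal4 fusion; exposure lasted 24 h.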

Experiment [11] concerns the target human Peroxisome Proliferator-activated Receptor delta (PPARd), PPARD (gene 5467) (UniProt Q03181). Briefly: ATG_PPARd_TRANS: Attagene TRANS-FACTORIAL HepG2 Assay for human Peroxisome Proliferator-activated Receptor delta (PPARd) (AID 2283002; active means hit-call score of the fitted dose curve at least 0.9, where 1 is the maximum). Summed up: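 Measured quantity: GAL4-UAS reporter transcript induction in HepG2 after 24 h chemical dosing, with NR-Gal4 chimeras supplied by transient transfection. Detection by RT-PCR and capillary electrophoresis; upward fit against DMSO.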

Experiment [12] concerns the target human RAR-related Orphan Receptor beta (RORb), RORB (gene 6096) (UniProt Q92753). Briefly: ATG_RORb_TRANS: Attagene TRANS-FACTORIAL HepG2 Assay for human RAR-related Orphan Receptor beta (RORb) (AID 2283010; active means hit-call score of the fitted dose curve at least 0.9, where 1 is the maximum). Summed up: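 HepG2 cells transiently transfected with GAL4-UAS reporter units expressing chimeric NR-Gal4 protein; reporter mRNA measured 24 h after dosing by RT-PCR, 6-FAM labelling and capillary electrophoresis. Gain-of-signal fitted relative to DMSO baseline.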

For experiment [13], the target named is human Retinoic Acid Receptor beta (RARb), RARB (gene 5915) (UniProt P10826). As to the kind of experiment: ATG_RARb_TRANS: Attagene TRANS-FACTORIAL HepG2 Assay for human Retinoic Acid Receptor beta (AID 2283004; active means hit-call score of the fitted dose curve at least 0.9, where 1 is the maximum). In a few lines:
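HepG2 cells were transiently transfected with GAL4-UAS reporter units that report activity of exogenous chimeric NR-Gal4 proteins, then exposed to compound for 24 h. Reporter mRNA was quantified by RT-PCR with capillary electrophoresis fluorescence, as gain of signal over DMSO.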

Experiment [14] has as its target Retinoic acid receptor alpha (Homo sapiens) (UniProt P10276). Briefly: ATG_RARa_TRANS: Attagene TRANS-FACTORIAL HepG2 Assay for human Retinoic Acid Receptor alpha (RARa) (AID 2283005; active means hit-call score of the fitted dose curve at least 0.9, where 1 is the maximum). In a few lines: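 HepG2 cells transiently transfected with multiple reporter units expressing chimeric RARα-GAL4 fusion, with GAL4-UAS-driven reporters. After 24 h compound exposure, reporter mRNA induction quantified by RT-PCR and capillary electrophoresis with fluorescent labeling; gain-of-signal fitted relative to DMSO control.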

Records with an inconclusive call do not appear. Active and inactive are the calls of the source. How the source made its calls, unless noted: active means hit-call score of the fitted dose curve at least 0.9, where 1 is the maximum; inactive means score below 0.9.

The term AC50 denotes the midpoint of the concentration-response curve, whichever way the signal moves.

Sequence of human Peroxisome Proliferator-activated Receptor delta (PPARd), PPARD (gene 5467) (Q03181 whole entry, looked up, the tested form may be a part): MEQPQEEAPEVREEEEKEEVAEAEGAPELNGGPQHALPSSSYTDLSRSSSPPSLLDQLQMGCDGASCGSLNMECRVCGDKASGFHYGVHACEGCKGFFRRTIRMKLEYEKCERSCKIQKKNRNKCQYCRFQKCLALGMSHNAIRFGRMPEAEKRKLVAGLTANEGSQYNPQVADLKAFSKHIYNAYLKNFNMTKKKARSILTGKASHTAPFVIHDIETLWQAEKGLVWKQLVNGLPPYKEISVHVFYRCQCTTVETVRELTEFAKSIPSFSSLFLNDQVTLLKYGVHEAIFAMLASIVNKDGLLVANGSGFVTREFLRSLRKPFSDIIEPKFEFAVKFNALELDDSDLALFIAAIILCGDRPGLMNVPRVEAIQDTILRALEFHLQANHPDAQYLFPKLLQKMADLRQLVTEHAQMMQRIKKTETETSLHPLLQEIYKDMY
Sequence of Nuclear receptor subfamily 1 group I member 2 (Homo sapiens) (O75469 whole entry, looked up, the tested form may be a part): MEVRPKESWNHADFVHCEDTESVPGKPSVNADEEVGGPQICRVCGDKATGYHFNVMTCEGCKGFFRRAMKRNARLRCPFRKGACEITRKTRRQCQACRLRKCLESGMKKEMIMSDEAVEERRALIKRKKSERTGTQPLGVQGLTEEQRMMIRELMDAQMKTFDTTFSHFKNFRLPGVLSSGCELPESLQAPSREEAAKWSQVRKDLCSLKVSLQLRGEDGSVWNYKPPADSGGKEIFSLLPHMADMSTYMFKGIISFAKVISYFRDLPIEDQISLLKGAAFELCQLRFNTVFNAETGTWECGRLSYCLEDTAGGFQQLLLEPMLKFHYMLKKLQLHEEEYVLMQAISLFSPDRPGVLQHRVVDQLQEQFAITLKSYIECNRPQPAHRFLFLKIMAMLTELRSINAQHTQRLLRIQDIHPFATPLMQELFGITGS
Sequence of human RAR-related Orphan Receptor beta (RORb), RORB (gene 6096) (Q92753 whole entry, looked up, the tested form may be a part): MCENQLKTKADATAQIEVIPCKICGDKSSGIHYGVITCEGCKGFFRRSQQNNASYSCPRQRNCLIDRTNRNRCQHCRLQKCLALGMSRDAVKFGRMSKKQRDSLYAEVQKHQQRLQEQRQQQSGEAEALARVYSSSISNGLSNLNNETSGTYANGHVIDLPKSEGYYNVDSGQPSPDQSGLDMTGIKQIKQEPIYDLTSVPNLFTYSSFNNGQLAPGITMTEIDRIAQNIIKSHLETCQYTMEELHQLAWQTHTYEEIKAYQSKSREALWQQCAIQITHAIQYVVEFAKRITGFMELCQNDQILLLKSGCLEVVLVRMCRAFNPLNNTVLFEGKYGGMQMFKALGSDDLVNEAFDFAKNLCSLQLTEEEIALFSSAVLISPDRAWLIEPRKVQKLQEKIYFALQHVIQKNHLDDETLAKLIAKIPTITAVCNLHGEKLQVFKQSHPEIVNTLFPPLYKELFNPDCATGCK
Sequence of Peroxisome proliferator-activated receptor gamma (Homo sapiens) (P37231 whole entry, looked up, the tested form may be a part): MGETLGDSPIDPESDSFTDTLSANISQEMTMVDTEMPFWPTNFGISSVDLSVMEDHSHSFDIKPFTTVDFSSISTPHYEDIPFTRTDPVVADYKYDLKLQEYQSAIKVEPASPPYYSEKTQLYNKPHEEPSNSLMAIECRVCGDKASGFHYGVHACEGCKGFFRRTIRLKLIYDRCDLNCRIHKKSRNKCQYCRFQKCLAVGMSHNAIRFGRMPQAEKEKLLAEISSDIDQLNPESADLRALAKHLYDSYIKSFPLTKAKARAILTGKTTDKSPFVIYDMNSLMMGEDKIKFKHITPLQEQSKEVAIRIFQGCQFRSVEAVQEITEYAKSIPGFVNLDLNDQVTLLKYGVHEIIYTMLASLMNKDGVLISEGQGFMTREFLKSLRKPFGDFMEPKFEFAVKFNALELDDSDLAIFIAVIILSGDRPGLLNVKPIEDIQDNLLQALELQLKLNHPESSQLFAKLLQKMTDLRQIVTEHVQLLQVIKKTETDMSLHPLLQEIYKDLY
Sequence of human Retinoic Acid Receptor gamma (RARg), RARG (gene 5916) (P13631 whole entry, looked up, the tested form may be a part): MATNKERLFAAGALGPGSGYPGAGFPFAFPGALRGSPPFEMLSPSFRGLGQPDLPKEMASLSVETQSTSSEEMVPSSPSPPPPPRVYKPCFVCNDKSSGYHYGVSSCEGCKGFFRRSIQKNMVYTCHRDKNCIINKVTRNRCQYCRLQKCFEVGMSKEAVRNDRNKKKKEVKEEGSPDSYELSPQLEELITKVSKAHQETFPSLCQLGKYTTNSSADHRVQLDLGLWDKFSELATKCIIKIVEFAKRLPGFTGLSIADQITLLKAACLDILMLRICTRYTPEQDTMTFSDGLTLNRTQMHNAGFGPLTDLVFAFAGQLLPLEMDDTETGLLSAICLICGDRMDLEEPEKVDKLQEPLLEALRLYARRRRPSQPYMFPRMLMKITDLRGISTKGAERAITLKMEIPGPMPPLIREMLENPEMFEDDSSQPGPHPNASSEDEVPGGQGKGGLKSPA
Sequence of human Peroxisome Proliferator-activated Receptor alpha (PPARa), PPARA (gene 5465) (Q07869 whole entry, looked up, the tested form may be a part): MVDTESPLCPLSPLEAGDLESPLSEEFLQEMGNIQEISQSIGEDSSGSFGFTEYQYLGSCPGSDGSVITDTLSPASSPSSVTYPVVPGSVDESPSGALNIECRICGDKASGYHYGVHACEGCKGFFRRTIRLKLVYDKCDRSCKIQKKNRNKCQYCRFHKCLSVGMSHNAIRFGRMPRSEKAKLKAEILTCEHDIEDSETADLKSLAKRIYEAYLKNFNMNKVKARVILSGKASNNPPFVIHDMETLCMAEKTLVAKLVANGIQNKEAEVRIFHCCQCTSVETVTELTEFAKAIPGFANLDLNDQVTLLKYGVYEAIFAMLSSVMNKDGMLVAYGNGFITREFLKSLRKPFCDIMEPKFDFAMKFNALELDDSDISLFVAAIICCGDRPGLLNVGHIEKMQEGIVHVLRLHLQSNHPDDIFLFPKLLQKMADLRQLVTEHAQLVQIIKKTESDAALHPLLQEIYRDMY
Sequence of Retinoic acid receptor alpha (Homo sapiens) (P10276 whole entry, looked up, the tested form may be a part): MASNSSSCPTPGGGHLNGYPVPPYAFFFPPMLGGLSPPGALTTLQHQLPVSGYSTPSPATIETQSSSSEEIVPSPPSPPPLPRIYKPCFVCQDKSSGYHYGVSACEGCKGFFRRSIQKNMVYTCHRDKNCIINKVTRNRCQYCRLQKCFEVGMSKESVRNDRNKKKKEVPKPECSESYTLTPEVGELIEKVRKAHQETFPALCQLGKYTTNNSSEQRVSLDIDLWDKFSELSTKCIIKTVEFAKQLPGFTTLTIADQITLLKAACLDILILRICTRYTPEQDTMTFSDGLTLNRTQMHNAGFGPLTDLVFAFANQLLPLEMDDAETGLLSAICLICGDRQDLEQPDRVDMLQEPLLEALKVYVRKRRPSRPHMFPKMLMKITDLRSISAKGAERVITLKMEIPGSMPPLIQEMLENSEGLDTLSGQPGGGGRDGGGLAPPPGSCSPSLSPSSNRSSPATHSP
Sequence of Myc proto-oncogene protein (Homo sapiens) (P01106 whole entry, looked up): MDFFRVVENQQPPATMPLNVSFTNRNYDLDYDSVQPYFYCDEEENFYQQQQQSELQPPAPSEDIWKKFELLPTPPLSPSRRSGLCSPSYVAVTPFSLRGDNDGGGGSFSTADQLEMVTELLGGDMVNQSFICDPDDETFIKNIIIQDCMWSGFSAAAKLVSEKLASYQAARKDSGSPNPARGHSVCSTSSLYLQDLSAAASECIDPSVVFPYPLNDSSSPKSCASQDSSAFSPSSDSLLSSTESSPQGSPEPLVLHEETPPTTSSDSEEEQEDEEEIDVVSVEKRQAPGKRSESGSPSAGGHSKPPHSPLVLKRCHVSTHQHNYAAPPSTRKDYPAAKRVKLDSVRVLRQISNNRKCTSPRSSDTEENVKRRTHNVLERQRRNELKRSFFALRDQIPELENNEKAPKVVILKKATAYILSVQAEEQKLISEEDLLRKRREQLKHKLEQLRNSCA
Sequence of Cellular tumor antigen p53 (Homo sapiens) (P04637 whole entry, looked up): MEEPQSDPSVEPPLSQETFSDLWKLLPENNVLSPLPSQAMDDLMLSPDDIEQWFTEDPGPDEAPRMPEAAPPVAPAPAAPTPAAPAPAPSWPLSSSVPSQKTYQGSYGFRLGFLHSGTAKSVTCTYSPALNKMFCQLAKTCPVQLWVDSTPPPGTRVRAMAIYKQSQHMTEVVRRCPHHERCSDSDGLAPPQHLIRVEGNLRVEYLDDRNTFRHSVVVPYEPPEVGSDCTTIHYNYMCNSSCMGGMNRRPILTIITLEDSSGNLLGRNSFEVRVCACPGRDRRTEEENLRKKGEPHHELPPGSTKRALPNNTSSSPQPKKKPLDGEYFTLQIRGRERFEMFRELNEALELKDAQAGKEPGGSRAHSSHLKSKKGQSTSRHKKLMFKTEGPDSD
Sequence of human Retinoic Acid Receptor beta (RARb), RARB (gene 5915) (P10826 whole entry, looked up, the tested form may be a part): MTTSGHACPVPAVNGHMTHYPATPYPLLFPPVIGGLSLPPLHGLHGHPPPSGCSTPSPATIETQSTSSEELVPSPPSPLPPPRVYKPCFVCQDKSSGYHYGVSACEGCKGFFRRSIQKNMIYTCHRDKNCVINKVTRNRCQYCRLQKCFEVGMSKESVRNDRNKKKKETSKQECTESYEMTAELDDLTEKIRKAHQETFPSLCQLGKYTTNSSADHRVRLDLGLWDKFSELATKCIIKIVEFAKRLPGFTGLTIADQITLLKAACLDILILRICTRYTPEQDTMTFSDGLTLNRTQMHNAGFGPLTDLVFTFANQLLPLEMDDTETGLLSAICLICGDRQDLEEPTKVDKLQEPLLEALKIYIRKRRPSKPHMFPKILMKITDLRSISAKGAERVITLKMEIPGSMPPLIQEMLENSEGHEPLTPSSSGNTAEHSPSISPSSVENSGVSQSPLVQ

`c1cc(N(CC2CO2)CC2CO2)ccc1OCC1CO1` (stereo unspecified): the AC50 in [1] is 27 µM (active); in experiment [2], 163 µM (active); in experiment [3], 48.4 µM (active); in [4], 25.4 µM (active); in experiment [5] it was 20.3 µM (active). Besides, the result in [6], in [7] and in [8] was inactive.

With `CC(C)CCCCCOC(=O)CCS`, the compound was classed as inactive in experiment [1], in [2], in experiment [3], in experiment [4], in experiment [9] and in experiment [11]. Also, the outcome in experiment [6] and in experiment [12] was inactive. Further, the AC50 was 9.41 µM (active) in experiment [10] and 27.1 µM (active) in experiment [7].

Consider `OCCc1ccncc1`, for which the outcome in experiment [1], in experiment [2], in experiment [3], in experiment [4], in [5] and in experiment [13] was inactive. For the same compound, the result in experiment [14], in experiment [6] and in [12] was inactive.

For `COC(=O)/C=C\C(=O)O`, the compound was called inactive in [1], in experiment [2], in experiment [3], in [5], in experiment [10] and in [8]. Besides, the values for the AC50 in [4] and in experiment [6] were 43.3 µM (active) and 35.2 µM (active), respectively.

`O=C1C=CC(=O)O1`: the result in experiment [1], in experiment [2], in [3], in experiment [4], in [9] and in experiment [10] was inactive. In addition, the compound was called inactive in experiment [14] and in [12].

For the compound `Cn1c(=O)[nH]c2ncn(C)c2c1=O`, the compound was classed as inactive in experiment [1], in experiment [2], in [3], in experiment [4], in [9] and in experiment [14]. The result in [7], in experiment [8] and in [12] was inactive.

In the case of `CC(C)(Oc1ccc(C2CC2(Cl)Cl)cc1)C(=O)O` (stereo unspecified), the call in experiment [1], in experiment [2], in experiment [3], in experiment [4], in [5] and in experiment [14] was inactive. Besides, the outcome in experiment [7] and in experiment [8] was inactive. In addition, the AC50 in experiment [10] was 0.975 µM (active).

On to `C=COCCCC`, for which the compound was classed as inactive in experiment [1], in experiment [2], in experiment [3], in [4], in experiment [5] and in [11]. Moreover, the result in experiment [14] was inactive.

Regarding `Cc1ccc2oc(=O)ccc2c1`, the compound was called inactive in experiment [1], in experiment [2], in experiment [3], in [5], in [10] and in experiment [14]. In addition, the compound was classed as inactive in experiment [6], in experiment [7] and in experiment [12]. The AC50 in [4] was 58.4 µM (active).

On to `O=C1c2ccccc2C(=O)C1c1nc2ccccc2c(Br)c1O`, for which the outcome in experiment [1], in [2], in experiment [9], in experiment [11], in [7] and in experiment [12] was inactive. Further, the values for the AC50 in experiment [3], in experiment [4] and in [6] were 28.4 µM (active), 1.83 µM (active) and 11.5 µM (active), respectively.

For the compound `O=c1[nH]nc(-c2ccc([N+](=O)[O-])o2)o1`, the compound was classed as inactive in experiment [1], in [2], in experiment [3], in experiment [9], in experiment [10] and in experiment [11]. Further, the outcome in experiment [7] and in [12] was inactive. Moreover, the AC50 in experiment [4] was 61.3 µM (active).

Consider `O=C(C(Cl)Cl)N1CCOC12CCCCC2`, for which the outcome in experiment [1], in [3], in [5], in experiment [11], in [6] and in [7] was inactive. Moreover, in [8], the compound was classed as inactive. The AC50 was 8.87 µM (active) in [2] and 7.52 µM (active) in [4].

As for `CCC(Cc1ccccc1)(C(=O)c1ccc(N2CCOCC2)cc1)N(C)C` (stereo unspecified), the compound was classed as inactive in experiment [1], in experiment [2], in [3], in experiment [9] and in [11]. Also, the AC50 in [4] is 37.2 µM (active); in [6], 35.1 µM (active); in experiment [7] it was 2.42 µM (active).

In the case of `CC(C)c1ccc2c(c1)CC[C@H]1[C@](C)(CN)CCC[C@]21C`, the result in experiment [1], in experiment [2], in experiment [4], in experiment [9], in experiment [11] and in experiment [7] was inactive. In addition, the AC50 in experiment [3] was 5.84 µM (active); in experiment [10], 6.09 µM (active).

The values are drawn from PubChem BioAssay (EPA / NIEHS).
